An excerpt weighted towards active compounds, which were near 2.8% of everything screened.
CBFb RUNX1 block: blocks binding between human CBF-beta and RUNX1 | Q01196+Q13951 | AlphaScreen CBFb-His/RUNX1-biotin binding, biochemical | Potency, µM (doses to about 59.8 µM), without a hit: top-dose activity, negative = inhibition, most hits filed as inhibitors | 230,000 tested, under 10 active | AID 1477; further: % of control where 0% means no effect
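Interaction loss through any mechanism counts as activity. Pre-formed complex of His-CBF-beta and biotin-RUNX1 (30 nM apiece) is incubated with compound 15 min, then with 50 ng nickel and 50 ng streptavidin beads for 90 min before AlphaScreen detection.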
DRD3 agonist: agonists of human D3 dopamine receptor; D3R DiscoveRx beta-arrestin cells, luminescence, 90 min; P35462; 410,000 compounds, 0.58% hits; max activation, %; in the data active means max activation above about 30%; further: 0% is about no effect
Target sequence (P35462 whole entry, looked up): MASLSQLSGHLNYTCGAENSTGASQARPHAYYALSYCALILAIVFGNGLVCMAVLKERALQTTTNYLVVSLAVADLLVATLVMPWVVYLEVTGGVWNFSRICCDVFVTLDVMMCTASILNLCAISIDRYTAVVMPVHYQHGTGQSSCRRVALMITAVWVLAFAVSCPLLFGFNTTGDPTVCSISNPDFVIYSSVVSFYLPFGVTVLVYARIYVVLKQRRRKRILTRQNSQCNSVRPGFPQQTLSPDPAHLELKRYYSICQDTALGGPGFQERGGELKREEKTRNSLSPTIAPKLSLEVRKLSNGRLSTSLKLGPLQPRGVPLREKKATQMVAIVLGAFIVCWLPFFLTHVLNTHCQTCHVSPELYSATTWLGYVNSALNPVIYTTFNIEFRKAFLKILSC
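Agonist-mode cell screen: cells plated at 1500/well and incubated overnight at 37 °C, then exposed to library compounds for 90 min at 37 °C. Detection reagent was added for 30–60 min at room temperature, and luminescence was read.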
PTHR1 agonist: agonists of human PTHR1 parathyroid hormone receptor. Q03431. HEK293 GP2 PTHR1 cells, GloSensor cAMP luminescence, 1 h. Potency, µM (titrated, usually from 115 µM), without a hit: at the highest dose activation, usual class: activators. 410,000 compounds, 0.075% hits; further: potency means the concentration at half of the fitted maximal effect; nearly all actives have a fitted effect of over 55% in size
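HEK-293-derived GP2 cells expressing PTHR1 and a GloSensor cAMP reporter, 3,000/well, plated overnight, given luciferin plus IBMX (each 0.5 mM as added) for 1 h at 37 °C, then compound for 1 h at 37 °C. Luminescence was read after 15 min at room temperature.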
MBNL1 CUG block: MBNL1-poly(CUG) RNA binding inhibition; Q9NR56; TR-FRET MBNL1-His/biotin-(CUG)12 binding, 665/545 ratio; Potency, µM (top dose mostly 57.5 µM), for the others: at the top dose activity change, negative = inhibition, usual class: inhibitors; 280,000 compounds, 0.036% hits; AID 2675; active means well fitted inhibition curve with a large enough effect in the signal ratio, with a control signal flat, not every such curve was filed as active; inconclusive means small, poorly fitted or top-dose-only effect, or effect the other way, or a change in a side signal; inactive means no such curve, though single readings can be large or run the other way; the % refers to the signal ratio; further: potency means the concentration at half of the fitted maximal effect; on the % scale 0 is the no-effect control and ±100 the full control effect
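Ratiometric TR-FRET (665 over 545 nm, excitation 340 nm) tracks disruption of MBNL1-His/biotin-(CUG)12 complex after 60 min at room temperature, with compounds at 92 nM to 58 uM final.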
DRD3 antagonist: blocks the human D3 dopamine receptor; P35462; D3R cells, DiscoveRx beta-arrestin luminescence, antagonist mode; active compounds read low; max response, negative = inhibition, %; 360,000 compounds, 2.5% hits; in the data active means max response below about -50%; inconclusive means no clear call, values can overlap the other calls; further: on the % scale 0 is the no-effect control and ±100 the full control effect
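Cells plated overnight at 1500 cells/well, then exposed to library compounds with dopamine controls for 90 minutes at 37 degrees C. DiscoveRx reagent added for 30–60 minutes at room temperature; luminescence read, quantitative HTS format.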
Integrin act MD: activators of alpha7 integrin expression for muscular dystrophy | 350,000 compounds, 0.064% hits | AID 624291 | Potency, µM (top dose mostly 38.3 µM), without a hit: top-dose activation, most hits filed as activators | alpha7betagal myoblasts, beta-gal FDG fluorescence, 48 h;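 further: potency means the concentration at half of the fitted maximal effect; 100% = response of the positive control SU9516; nearly all actives have a fitted effect of over 60% in size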
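alpha7betagal+/- myoblasts (passage 13, 250/well) treated 48 h at 37C with compounds at 1:260 dilution of DMSO stock. Lysed, then beta-galactosidase activity read as FDG fluorescence (ex 480/em 540) after 30 min, with pre-read for autofluorescence.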
An asterisk follows results filed as active; i = inactive; ? = inconclusive; nt = not tested or not shown; [ ] = dose if it differs, or a comment. Unless noted, the call rests on the fitted dose curve; in most records, active means well fitted curve in the direction sought with a large enough effect; inconclusive means small, poorly fitted or top-dose-only effect, or another doubt; inactive means no such curve, though single readings can be large; an effect the other way counts as inactive or inconclusive.

SMILES	CBFb RUNX1 block	DRD3 agonist	PTHR1 agonist	MBNL1 CUG block	DRD3 antagonist	Integrin act MD
Cc1ccc(F)cc1-c1cc(C(=O)NCc2cc(C(F)(F)F)cc(C(F)(F)F)c2)[nH]n1	nt	-13.3	-45.5%	nt	-69.8*	nt
Cn1nccc1/C=C(/C#N)S(=O)(=O)c1ccccc1	1.0%	1.2	i	3.4%	-55.6*	-23.8%
Cc1nn(-c2ccccc2)c(=S)n1-c1ccccc1	-6.9%	-4.0	i	-10.6%	20.7	-36.8%
CC[C@H](NC(=O)CC[C@H]1O[C@@H](n2cnc3c(NC(=O)c4ccccc4)ncnc32)[C@H](O)[C@@H]1O)c1ccccc1	nt	-2.2	-20.5%	nt	-11.5	nt
CC(C)(C)OC(=O)C[C@@H]1C/C=C\C[C@@H](CC(=O)N(CCO)Cc2ccccc2)C(=O)N2CCC[C@@H]2COC1=O	nt	35.3*	-22.8%	nt	7.4	-5.2%
COc1ccc(COCC(O)CN2CCc3ccccc3C2)cc1OC (stereo not drawn)	-2.8%	-35.9	i	0.4%	-60.6*	30.5%
O=C(N/C(=C/c1ccc(Cl)cc1)c1nc2ccccc2[nH]1)c1ccco1	0.8%	-19.2	-28.9%	-1.0%	6.4	-22.8%
CCCCN(C)C(=O)C1CCN(Cc2ccc(OCc3ccccc3)cc2)CC1	-4.7%	-13.9	-13.1%[57.5 µM]	-5.4%	-67.9*	-47.0%
Cn1cccc1C(=O)Nc1nc(-c2ccccn2)cs1	-23.5%	-3.3	-20.1%[57.5 µM]	-14.2%	-56.3*	-35.7%
COc1ccc(/C=C(/NC(=O)c2ccc(OC)c(OC)c2)C(=O)NCCCn2ccnc2)cc1	nt	1.1	i	1.4%	-2.4	-2.2%
CN(C)c1ccc(CNC(=O)c2ccc3nc(CCc4ccccc4)oc3c2)cc1	nt	47.6*	i	nt	nt	nt
CCn1c(=O)c(C(=O)NCCN2CCCCC2)c(O)c2ccccc21	1.1%	-12.2	-21.2%[57.5 µM]	-1.8%	-92.5*	-12.8%
COc1cc(C)ccc1S(=O)(=O)n1nc(C)cc1C	6.0%	3.1	i	4.2%	15.9	3.3%
COc1ccc(N2CCCC2)c(NC(=O)COc2ccccc2Cl)c1	nt	3.9	i	-0.8%	15.0	-35.5%
O=C(Nc1ccccc1)C1=C[C@@H](c2csc3ccccc23)C[C@@H](OCc2ccc(CO)cc2)O1	4.6%	-32.1	-38.5%	-5.2%	-51.0*	0.8%
Cc1ccccc1NC(=O)CCN1CCCC1	15.6%	-7.2	-5.4%	4.1%	-9.2	20.2%
COc1ccc(C(CC(=O)c2ccc3c(c2)OCO3)C(=O)O)cc1OC (stereo not drawn)	nt	7.1	i	nt	34.0	-12.2%
COc1ccc(S(=O)(=O)N(CCc2ccccc2)CC(=O)Nc2cccc(OC)c2)cc1	nt	-14.6	i	nt	nt	nt
O=Cc1ccc(C(=O)OCC(=O)N2CCCC2)cc1	nt	0.0	-1.5%	10.9%	2.9	2.51µM*
CCOC(=O)C1CCN(CC(=O)N2CCc3ccccc32)CC1	nt	-25.2	-5.4%	-3.7%	-74.4*	-15.3%
O=C(Nc1ccc(Cl)c(C(F)(F)F)c1)C1Cc2c(-c3ccccc3)ccnc2O1 (stereo not drawn)	nt	-1.5	4.9%	nt	?	nt
CC1(C)S[C@@H]2[C@H](NC(=O)C(N)c3ccccc3)C(=O)N2[C@H]1C(=O)OC1OC(=O)c2ccccc21 (stereo partly drawn)	nt	3.9	nt	nt	nt	nt
O=C(NCc1ccccc1)C1CCCN(C(=O)c2ccc(F)cc2)C1 (stereo not drawn)	nt	-1.2	i	nt	-18.9	6.8%
COc1cccc(/C(O)=C2\C(=O)C(=O)N(c3ccccn3)C2c2ccccc2OC)c1 (stereo not drawn)	1.3%	-0.9	8.1%[57.5 µM]	14.9%	-50.5*	-2.7%
COc1ccc(N(C(=O)Cc2cccs2)C(C(=O)NC2CCCC2)c2ccncc2)cc1 (stereo not drawn)	nt	1.8	i	-2.8%	11.3	-10.1%
SMILES	CBFb RUNX1 block	DRD3 agonist	PTHR1 agonist	MBNL1 CUG block	DRD3 antagonist	Integrin act MD
COCCCn1c(SCC(=O)OC2CCCCC2)nnc1-c1cccs1	3.9%	-6.4	0.282µM*	-4.7%	-12.0	-4.9%[7.66 µM]
Cc1ccccc1C(=O)c1cccn1CC(=O)NCCCN1CC(C)CC(C)C1 (stereo not drawn)	nt	-14.4	-15.7%	-0.6%	1.7	-43.1%
COc1ccc(/C=C2\CCc3ccccc3C2=O)cc1Cn1nc(C)cc1C	-20.5%	0.9	-25.5%	9.3%	-79.1*	-59.5%
CC1(C)SC(=S)N(/N=C/c2ccc(O)cc2)C1N(O)C(=O)Nc1ccc([N+](=O)[O-])cc1 (stereo not drawn)	-7.9%	-21.9	-37.1%[57.5 µM]	?	-23.2	6.9%
O=C(CSc1ccccc1F)NC(=O)NC1CCCC1	nt	8.0	-36.3%	nt	12.5	18.0%
Cc1cccc(/C=C(\C#N)c2nc3ccccc3c(=O)[nH]2)c1	nt	34.1*	-13.5%	nt	nt	nt
C/C(=N/NC(N)=S)c1cc2ccc(O)cc2oc1=O	-21.5%	8.0	i	nt	37.6	-14.6%
O=[N+]([O-])c1ccc(SNc2ccccc2)c([N+](=O)[O-])c1	nt	-13.5	-58.9%	nt	-17.9	5.8%
O=C(C1CCCN(Cc2ccccc2C(F)(F)F)C1)N1CCCCC1 (stereo not drawn)	0.3%	0.8	i	2.7%	-87.7*	13.1%
COc1ccc(CCCc2nnc(SCC(=O)Nc3ccc(Cl)cc3)o2)cc1	nt	-1.3	-21.4%	nt	nt	nt
CCC(CC)C(=O)N(C)c1c(C)nc2c(OCCC3CCCCC3)cccn12	nt	-15.1	11.3%	nt	-50.3*	nt
CCOC(=O)c1c(SC)[nH]c2c(Cl)cccc2c1=O	4.0%	9.1	i	nt	-11.0	?
O=C(CN1C(=O)CSc2ccc(S(=O)(=O)N3CCOCC3)cc21)NCCCN1CCOCC1	0.3%	-15.2	-16.9%	-2.5%	-5.7	6.4%
O=Cc1c(Cl)nc2ccccn2c1=O	10.1%	-4.6	-89.1%	?	-66.7*	-59.1%
COc1cccc(OCC(O)CN2CCC(CN3C(=O)c4cccc5cccc(c45)C3=O)CC2)c1 (stereo not drawn)	-12.9%	-13.5	-51.6%	?	-52.0*	-64.7%

Bioassay records as filed in PubChem.
